In PubChem BioAssay (NCI) one finds growth data, which are given here for 35 compounds.

Structures are written as SMILES. Values joined by “and” are separate entries in the source; they are usually repeats but may differ in a detail not shown here. Equal entries are not always repeated. The panel holds about 83,000 compounds, 20% with a hit somewhere; the sample as a whole holds those more often.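 Activity criterion: percent growth below 10, measured after cells in 96-well plates were exposed to a single compound concentration for 48 hours.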 Active and inactive are the calls of the source.

In one experiment the test system is OVCAR-8 ovarian. The experiment is described as follows: NCI-60 one-dose screen, 48 h (100 = growth as untreated, 0 = no growth, -100 = all killed). As to conditions: 10 µM unless noted.
Take `Cc1c(O)c(O)cc2c3c(oc12)CC(c1ccc2c(c1)OCO2)CC3=O` (stereo unspecified): the growth was 94.8% (inactive).

As to `COc1cc(F)c(/C=C/c2cc(/C=C/c3cc(OC)c(OC)cc3F)n(-c3cc(F)cc(F)c3)n2)cc1OC`, the growth was 36.6% (inactive).

For `CN1CCN(CCCN2c3ccccc3Sc3ccc(Cl)cc32)CC1`, the growth was 84.8% (inactive) and 85.4% (inactive).

As to `O=C(N=Nc1c(O)[nH]c2ccccc12)Nc1ccccc1Cl`, the growth is 97.5% (inactive).

As for `OCCN1CCN(CC/C=C2\c3ccccc3Sc3ccc(Cl)cc32)CC1`, the growth is 79.4% (inactive) and 86.4% (inactive).

`COc1nc2ccc(C)cc2cc1/C=[N+](\[O-])c1ccccc1`: the growth is 95.3% (inactive).

For `O=C(CCN1CCOCC1)Nc1cccc(-n2cc(-c3ccncc3)c(-c3ccc(Cl)c(O)c3)n2)c1`, the growth is 39.5% (inactive).

As to `CN1CCN(c2ccc(Nc3ncc(C(N)=O)c(NCCCNC(=O)C4CCC4)n3)cc2)CC1`, the growth was 71.6% (inactive).

Regarding `CN(C)c1ccc2nc3ccc(=O)cc-3sc2c1`, the growth is 28.1% (inactive) and 6.61% (active).

For the compound `CC(=O)N1N=C(c2ccc(Nc3nc(Nc4ccc(F)cc4)nc(Nc4ccc(F)cc4)n3)cc2)CC1c1ccccc1` (stereo unspecified), the growth is 83% (inactive).

In the case of `C/C=C(\C)C(=O)N[C@H]1CC[C@]2(C)C3CC[C@@]4(C)C(CC[C@@H]4C(C)N(C)C)C3CCC2[C@H]1OC(C)=O` (stereo partly specified), the growth is 24.9% (inactive).

Regarding `Cc1ccc(-c2nc3nc(-c4ccc(Cl)cc4)nc(N4CCCNCC4)c3o2)cc1`, the growth is -58.7% (active).

Take `Nc1n[nH]c2cccc(C#Cc3cccc(NC(=O)c4ccc(N5CCOCC5)c(C(F)(F)F)c4)c3)c12`: the growth was 10.7% (inactive).

Regarding `O=C1C(c2c[nH]c3ccccc23)=C(c2coc3cc(Br)ccc23)C(=O)N1O`, the growth was 106% (inactive).

Consider `Cc1cc(N2CCCCC2)nc(NCc2cc(Nc3ccnc4cc(Cl)ccc34)ccc2F)n1`, for which the growth was -15% (active).

For the compound `CC1(C)C(N)=Nc2cc(OCCCN3Cc4ccc(OCCc5cn(CC(=O)N6CCC(CCN7CCCC7)CC6)nn5)cc4C3)c(OCC3CC3)cc21`, the growth was 92% (inactive).

For the compound `CS(=O)(=O)Nc1cc(-c2ccc3ncnc(Nc4ccc(F)c(Cl)c4)c3c2)cnc1Cl`, the growth is 15.8% (inactive).

As for `Cc1cnc(C(=O)NNc2nc3sc4c(c3c(=O)[nH]2)C(C)CCC4)cn1` (stereo unspecified), the growth is 15.3% (inactive).

For `Cn1cc2c(=O)nc3c(-c4nc5ccccc5[nH]4)n[nH]n3c2n1`, the growth was 70.9% (inactive).

With `Cc1ccc(-c2nc3nc(-c4ccc(F)cc4)nc(N4CCCNCC4)c3o2)cc1`, the growth is -74.8% (active).

As for `COc1ccc2c(c1)c(-c1nc(-c3c[nH]c4c(Cl)nccc34)cs1)cn2C`, the growth was 95.1% (inactive).

For `Cc1nc2sc(C(=O)Nc3cccc4ncccc34)c(N)c2cc1C(C)O` (stereo unspecified), the growth was 86.6% (inactive).

Turning to `N=C(N)c1ccc(-c2ccc(-c3ccc(F)cc3)s2)nc1`, the growth is 68.9% (inactive).

`CN(C)CCCn1c2nc(=O)[nH]c(=O)c-2nc2cc(Cl)c(Cl)cc21`: the growth was 50% (inactive).

Regarding `Brc1ccc(/C=C(/C2=NCCN2)n2ccc3ccccc32)cc1`, the growth is 72.3% (inactive).

Take `CCOC(=O)c1c(-c2ccc(OC)cc2)c(C#N)c2c(C#N)c(N)nn2c1N`: the growth was 43.9% (inactive).

For `COc1ccc(S(=O)(=O)Nc2cc(Sc3cccc4cccnc34)c(O)c3ccccc23)cc1`, the growth is 9.48% (active).

The next experiment deals with OVCAR-5 ovarian. The experiment is described as above. The note with it: 10 µM unless noted.
As to `NC1=CC(=O)c2cccnc2C1=O`, the growth is -70.8% (active).

As for `O=C(c1ccc(Nc2nccc(NCCCNc3ccnc4cc(Cl)ccc34)n2)cc1)N1CCCCC1`, the growth is 71.2% (inactive).

Turning to `COc1c(NC=O)c2c(c([N+](=O)[O-])c1OC)C(=O)OC2`, the growth was 120% (inactive) and 99.7% (inactive).

As for `COc1ccc(Cl)cc1Nc1nc(C(F)(F)F)ccc1C(=O)N/N=C/c1ccc(N(C)C)cc1`, the growth was 79.5% (inactive).

With `CC/C=C\C/C=C\C[C@H](O)C/C=C1/C(=O)C=C[C@@H]1C/C=C\CCCC(=O)OC`, the growth is 11% (inactive).

In the case of `Cc1[nH]c(C(=O)Nc2nc3ccc(NC(=O)CCN)cc3s2)c(Cl)c1Cl`, the growth was 92.5% (inactive).

For the compound `COc1cc(Cl)cc(-c2nn(C(=O)NS(=O)(=O)c3ccc(Cl)cc3)cc2-c2ccncc2)c1`, the growth was 87.4% (inactive).

On to `C[C@@H]1O[C@@H](O[C@H]2[C@@H](OC(=O)[C@]34CCC(C)(C)C[C@H]3C3=CC[C@@H]5[C@@]6(C)C[C@H](O)[C@H](O[C@@H]7O[C@H](CO)[C@@H](O)[C@H](O)[C@H]7O)[C@@](C)(CO)[C@@H]6CC[C@@]5(C)[C@]3(C)C[C@H]4O)OC[C@@H](O)[C@@H]2O)[C@H](O)[C@H](O[C@@H]2OC[C@@H](O)[C@H](O[C@@H]3OC[C@](O)(CO)[C@H]3O[C@@H]3OC[C@@H](O)[C@H](O)[C@H]3O)[C@H]2O)[C@H]1O[C@@H]1OC[C@](O)(CO)[C@H]1O`, for which the growth was 78.1% (inactive).

On to `Cc1c(O)c(O)cc2c3c(oc12)CC(c1ccc2c(c1)OCO2)CC3=O` (stereo unspecified), for which the growth was 113% (inactive).

As to `COc1cc(F)c(/C=C/c2cc(/C=C/c3cc(OC)c(OC)cc3F)n(-c3cc(F)cc(F)c3)n2)cc1OC`, the growth was 51.4% (inactive).

For `CN1CCN(CCCN2c3ccccc3Sc3ccc(Cl)cc32)CC1`, the growth is 94.4% (inactive).

`O=C(N=Nc1c(O)[nH]c2ccccc12)Nc1ccccc1Cl`: the growth was 93.6% (inactive).

With `OCCN1CCN(CC/C=C2\c3ccccc3Sc3ccc(Cl)cc32)CC1`, the growth is 41.8% (inactive) and 63.4% (inactive).

For `COc1nc2ccc(C)cc2cc1/C=[N+](\[O-])c1ccccc1`, the growth is 92.6% (inactive).

As for `O=C(CCN1CCOCC1)Nc1cccc(-n2cc(-c3ccncc3)c(-c3ccc(Cl)c(O)c3)n2)c1`, the growth was 62.2% (inactive).

For the compound `CN1CCN(c2ccc(Nc3ncc(C(N)=O)c(NCCCNC(=O)C4CCC4)n3)cc2)CC1`, the growth was 116% (inactive).

On to `CN(C)c1ccc2nc3ccc(=O)cc-3sc2c1`, for which the growth is 86.6% (inactive) and 88.5% (inactive).

With `CC(=O)N1N=C(c2ccc(Nc3nc(Nc4ccc(F)cc4)nc(Nc4ccc(F)cc4)n3)cc2)CC1c1ccccc1` (stereo unspecified), the growth was 72.3% (inactive).

With `C/C=C(\C)C(=O)N[C@H]1CC[C@]2(C)C3CC[C@@]4(C)C(CC[C@@H]4C(C)N(C)C)C3CCC2[C@H]1OC(C)=O` (stereo partly specified), the growth was 22% (inactive).

For `Cc1ccc(-c2nc3nc(-c4ccc(Cl)cc4)nc(N4CCCNCC4)c3o2)cc1`, the growth was -98.5% (active).

Consider `Nc1n[nH]c2cccc(C#Cc3cccc(NC(=O)c4ccc(N5CCOCC5)c(C(F)(F)F)c4)c3)c12`, for which the growth is 8.26% (active).

As to `O=C1C(c2c[nH]c3ccccc23)=C(c2coc3cc(Br)ccc23)C(=O)N1O`, the growth was 105% (inactive).

As for `Cc1cc(N2CCCCC2)nc(NCc2cc(Nc3ccnc4cc(Cl)ccc34)ccc2F)n1`, the growth is -42.1% (active).

On to `CC1(C)C(N)=Nc2cc(OCCCN3Cc4ccc(OCCc5cn(CC(=O)N6CCC(CCN7CCCC7)CC6)nn5)cc4C3)c(OCC3CC3)cc21`, for which the growth was 95% (inactive).

As for `CS(=O)(=O)Nc1cc(-c2ccc3ncnc(Nc4ccc(F)c(Cl)c4)c3c2)cnc1Cl`, the growth is 15.3% (inactive).

On to `Cn1cc2c(=O)nc3c(-c4nc5ccccc5[nH]4)n[nH]n3c2n1`, for which the growth was 126% (inactive).

With `Cc1ccc(-c2nc3nc(-c4ccc(F)cc4)nc(N4CCCNCC4)c3o2)cc1`, the growth was -97.3% (active).

On to `COc1ccc2c(c1)c(-c1nc(-c3c[nH]c4c(Cl)nccc34)cs1)cn2C`, for which the growth is 57.4% (inactive).

`Cc1nc2sc(C(=O)Nc3cccc4ncccc34)c(N)c2cc1C(C)O` (stereo unspecified): the growth is 96.5% (inactive).

Consider `N=C(N)c1ccc(-c2ccc(-c3ccc(F)cc3)s2)nc1`, for which the growth is 77.6% (inactive).

For the compound `CN(C)CCCn1c2nc(=O)[nH]c(=O)c-2nc2cc(Cl)c(Cl)cc21`, the growth was 125% (inactive).

Consider `Brc1ccc(/C=C(/C2=NCCN2)n2ccc3ccccc32)cc1`, for which the growth is 72.9% (inactive).

Turning to `CCOC(=O)c1c(-c2ccc(OC)cc2)c(C#N)c2c(C#N)c(N)nn2c1N`, the growth was 70.1% (inactive).

On to `COc1ccc(S(=O)(=O)Nc2cc(Sc3cccc4cccnc34)c(O)c3ccccc23)cc1`, for which the growth was 42.3% (inactive).
